From PubChem BioAssay (NCATS)
Results filed as inconclusive are left out. Unmarked numbers belong to inactive results. Calls follow the shape of the dose curve; as a rule, active = well fitted cell-killing curve with a large enough effect; inconclusive = small, poorly fitted or top-dose-only effect, or effect the other way; inactive = flat fitted curve, though single readings scatter.

The molecules below were run on Tov-21-G (assay: Primary qHTS to identify gynecologic anti-cancer compounds using libraries of approved drugs and bioactive compounds (AID 1345084; also: nearly all actives have a fitted effect of over 55% in size)). Settings: Gynecologic cancer cell panel viability, ATPlite luminescence, 48 h; series mostly up to 57.5 µM; activity change, negative = cytotoxicity: at the top concentration.
Summary of the method: (§1)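 Five-point cytotoxicity, 48 h drug exposure at 37 C, 5% CO2, on cells seeded 16 h beforehand. ATP content read by ATPlite luminescence.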
% is scaled to controls: 0 for no effect and ±100 for the full control effect.

SMILES	activity change, negative = cytotoxicity
COc1cn(-c2ccc(-n3cccn3)cc2F)nc(-c2ccnn2-c2ccccc2)c1=O	20.3%
CCC1(O)CC2c3cc(OC)c(OC)cc3CCN2CC1CC(C)C (centres undefined)	3.22%
CC(C)=C1C[C@@]2(C)C(=CC1=O)CC[C@@H](O)[C@@H]2C	-7.67%
COC(=O)C(Cc1ccccc1)NC(=O)c1ccccc1 (centres undefined)	0.0986%
C/C(=C\CCC(C)C1CC(O)C2(C)C3CCC4C(C)(C)C(OC5OCC(O)C(O)C5O)CCC45CC35CC(O)C12C)C(=O)O (centres undefined)	1.69% [at 25.3 µM]
CSCC1OC(n2cnc3c(=O)[nH]cnc32)C(O)C1O (centres undefined)	-0.211%
C[C@@H]1O[C@@H](O[C@H]2[C@H](OC(=O)[C@]34CCC(C)(C)C[C@H]3C3=CCC5[C@@]6(C)CC[C@H](O[C@@H]7O[C@H](CO[C@@H]8OC[C@H](O)[C@H](O)[C@H]8O)[C@@H](O)[C@H](O)[C@H]7O)C(C)(C)C6CC[C@@]5(C)[C@]3(C)C[C@H]4O)OC[C@@H](O)[C@@H]2O)[C@H](O)[C@H](O[C@@H]2OC[C@](O)(CO)[C@H]2O)[C@H]1O[C@@H]1OC[C@H](O)[C@H](O[C@@H]2OC[C@@H](O)[C@H](O)[C@H]2O)[C@H]1O (some centres undefined)	4.71% [at 6.55 µM]
C[C@@H]1[C@H](O)[C@@H]2OC(=O)C3=C2[C@H](CCC3)[C@@]12C[C@@H](c1ccoc1)OC2=O	11% [at 38.5 µM]
C/C=C1/C[N+](C)([O-])C2Cc3c([nH]c4ccccc34)C(=O)CC1C2C(=O)OC (centres undefined)	6.9% [at 38.5 µM]
COc1cc(O)cc(O[C@@H]2O[C@H](CO)[C@@H](O[C@@H]3OC[C@](O)(CO)[C@H]3O)[C@H](O)[C@H]2O)c1OC	-0.836% [at 25.3 µM]

Each molecule was assayed on Tov112D in the same assay as above. Settings: Gynecologic cancer cell panel viability, ATPlite luminescence, 48 h; series mostly up to 57.5 µM; activity change, negative = cytotoxicity: at the top concentration.
Summary of the method: as §1

SMILES	activity change, negative = cytotoxicity
CC1(C)C[C@H](O)C[C@@]2(C)[C@H]1[C@H](O)C=C1COC(=O)[C@@]12O	-1.11%
CC(=O)OC12CC(C)C(OC(=O)c3ccccc3)C1/C=C(/C)C(OC(=O)c1ccccc1)CC(=O)C(C)(C)/C=C/C(C)C2=O (centres undefined)	6.34% [at 25.3 µM]
C/C=C(\C)C(=O)OC[C@H]1O[C@@H](O[C@H]2[C@@H](O[C@H]3O[C@H](COC(=O)/C(C)=C/C)[C@@H](O)[C@H](O)[C@H]3O[C@@H]3O[C@H](CO)[C@@H](O)[C@H](OC(=O)/C(C)=C/C)[C@H]3O)O[C@H](COC(=O)/C(C)=C/C)[C@@H](O)[C@@H]2O)[C@H](O)[C@@H](O)[C@@H]1O	2.79% [at 11.6 µM]
COc1ccc(C(=O)OC2C3C=COC(OC4OC(CO)C(O)C(O)C4O)C3C3(CO)OC23)cc1OC (centres undefined)	-1.78% [at 25.3 µM]
N#Cc1cccc(-c2nc(-c3cccnc3)no2)c1	-1.93% [at 25.3 µM]
O=C(/C=C/c1ccc(O)c(O)c1)OC[C@H]1O[C@@H](OC2CCCCC2O)[C@H](O)[C@@H](O)[C@@H]1O (some centres undefined)	3.2% [at 25.3 µM]
NC1=NC2(c3cc(NC(=O)c4ccc(F)cn4)ccc3F)COCC2CS1 (centres undefined)	-0.903%
COC1CC(O[C@H]2CC[C@@]3(C)C(=CC[C@]4(O)C3[C@H](O)[C@@H](O)[C@]3(C)[C@@H]([C@H](C)O)CC[C@@]34O)C2)OC(C)C1OC1CC(OC)C(OC2CC(OC)C(OC3OC(C)C(OC4OC(CO)C(O)C(O)C4O)C(OC)C3O)C(C)O2)C(C)O1 (some centres undefined)	1.61% [at 11.6 µM]
CC1CCC2(C)CCC3(C)C(=CCC4C5(C)CCC(O)C(C)(C(=O)O)C5CCC43C)C2C1C (centres undefined)	0.177% [at 25.3 µM]
NC(N)=NCCC[C@H](NC(=O)c1sccc1NS(=O)(=O)c1cccc2nsnc12)C(=O)O	19.7%
CC[C@@H](C)[C@H](N)C(=O)N1Cc2ccccc2C1	-9.96%
Cc1cc(-c2nncc3c(C(C)(C)C)c(OCc4ncnn4C)nn23)no1	9.49%
C/C=C/C=C/C(O)=C1/C(=O)[C@]2(C)C3/C(=C(O)/C=C/C=C/C)C(=O)C4(C)C1[C@]1(C)O[C@@]4(O)[C@@]3(C)O[C@@]12O	2.09% [at 25.3 µM]
C/C=C(/C)C(=O)O[C@H]1C[C@]2(C)O[C@@H]2[C@@H](OC(C)=O)[C@@]2(C)CC[C@@](O)(C(C)C)[C@H]12	8.46% [at 38.5 µM]
O=C(c1c2ccccc2cc2ccccc12)N1CCC(N2CCC[C@@H](C(=O)N3CCOCC3)C2)CC1	15.4%
C[C@]1(OC(=O)/C=C\c2ccc(O)cc2)C[C@@H](O)[C@]2(O)C=CO[C@@H](O[C@@H]3O[C@H](CO)[C@@H](O)[C@H](O)[C@H]3O)C12 (some centres undefined)	0.279% [at 25.3 µM]
C[C@H]1CC[C@@]2(OC1)O[C@H]1CC3C4CC[C@H]5C[C@@H](O[C@@H]6O[C@H](CO)[C@H](O[C@@H]7O[C@H](CO)[C@@H](O)[C@H](O[C@@H]8OC[C@@H](O)[C@H](O)[C@H]8O)[C@H]7O[C@@H]7O[C@H](CO)[C@@H](O)[C@H](O)[C@H]7O)[C@H](O)[C@H]6O)[C@H](O)C[C@]5(C)C4=CC(=O)[C@]3(C)[C@H]1[C@@H]2C (some centres undefined)	2.81% [at 11.6 µM]

SMILES	activity change, negative = cytotoxicity
COc1cc(C(=O)OCC2=CCC3C(C(=O)O)=COC(O[C@@H]4O[C@H](CO)[C@@H](O)[C@H](O)[C@H]4O)C23)ccc1O (some centres undefined)	1.34% [at 25.3 µM]
C/C=C/C=C/C=C/C(=O)N(C)C(C(=O)NC(C)C(=O)N1CCCC1C(N)=O)C(C)C (centres undefined)	5.17% [at 25.3 µM]
O=C(O)CC1CCC(c2ccc(-c3ccc(Nc4ccc(C(F)(F)F)nc4)cn3)cc2)CC1 (centres undefined)	7.27%
C=CC(C)(O)CC/C=C(\C)C(=O)O[C@@H]1[C@@H](O)[C@H](OC(C)(C=C)CC/C=C(\C)C(=O)O[C@@H]2O[C@H](CO)[C@@H](O)[C@H](O)[C@H]2O)O[C@H](CO)[C@H]1OC(=O)/C(C)=C/CCC(C)(O)C=C (some centres undefined)	-0.614% [at 11.6 µM]
C[C@@H]1O[C@@H](O[C@H]2[C@H](O)[C@@H](O[C@@H]3O[C@H](CO)[C@H](O)[C@H](O)[C@H]3O)[C@H](O[C@H]3CC[C@@]4(C)C(CC[C@]5(C)C4CC=C4[C@@H]6CC(C)(C)CC[C@]6(C(=O)O[C@@H]6O[C@H](CO)[C@@H](O)[C@H](O)[C@H]6O)CC[C@]45C)C3(C)C)O[C@@H]2C(=O)O)[C@H](O)[C@H](O)[C@H]1O (some centres undefined)	3% [at 11.6 µM]
O=C(O)Cc1cn([C@@H]2OC[C@@H](O[C@@H]3O[C@H](CO)[C@@H](O)[C@H](O)[C@H]3O)[C@H](O)[C@H]2O[C@@H]2O[C@H](CO)[C@@H](O)[C@H](O)[C@H]2O)c2ccccc12	0.562% [at 25.3 µM]
CCC(C)/C=C(C)/C=C/C(=O)C1CCC(O)C(C)(O)C1=O (centres undefined)	-7.7%
COc1cn(-c2ccc(-n3cccn3)cc2F)nc(-c2ccnn2-c2ccccc2)c1=O	18.6%
CCC1(O)CC2c3cc(OC)c(OC)cc3CCN2CC1CC(C)C (centres undefined)	4.14%
CC(C)=C1C[C@@]2(C)C(=CC1=O)CC[C@@H](O)[C@@H]2C	-5.41%
COC(=O)C(Cc1ccccc1)NC(=O)c1ccccc1 (centres undefined)	-1.1%
C/C(=C\CCC(C)C1CC(O)C2(C)C3CCC4C(C)(C)C(OC5OCC(O)C(O)C5O)CCC45CC35CC(O)C12C)C(=O)O (centres undefined)	-1% [at 25.3 µM]
CSCC1OC(n2cnc3c(=O)[nH]cnc32)C(O)C1O (centres undefined)	1.01%
C[C@@H]1O[C@@H](O[C@H]2[C@H](OC(=O)[C@]34CCC(C)(C)C[C@H]3C3=CCC5[C@@]6(C)CC[C@H](O[C@@H]7O[C@H](CO[C@@H]8OC[C@H](O)[C@H](O)[C@H]8O)[C@@H](O)[C@H](O)[C@H]7O)C(C)(C)C6CC[C@@]5(C)[C@]3(C)C[C@H]4O)OC[C@@H](O)[C@@H]2O)[C@H](O)[C@H](O[C@@H]2OC[C@](O)(CO)[C@H]2O)[C@H]1O[C@@H]1OC[C@H](O)[C@H](O[C@@H]2OC[C@@H](O)[C@H](O)[C@H]2O)[C@H]1O (some centres undefined)	0.0459% [at 6.55 µM]
C[C@@H]1[C@H](O)[C@@H]2OC(=O)C3=C2[C@H](CCC3)[C@@]12C[C@@H](c1ccoc1)OC2=O	11.7% [at 38.5 µM]
C/C=C1/C[N+](C)([O-])C2Cc3c([nH]c4ccccc34)C(=O)CC1C2C(=O)OC (centres undefined)	1.3% [at 38.5 µM]
COc1cc(O)cc(O[C@@H]2O[C@H](CO)[C@@H](O[C@@H]3OC[C@](O)(CO)[C@H]3O)[C@H](O)[C@H]2O)c1OC	-2.29% [at 25.3 µM]
